Only some compounds are listed: those with a hit (about 21% of all), similar ones and a draw of the others.
ELG1 DNA repair = ELG1-dependent DNA repair inhibition; HEK293T ELG1-luciferase reporter, luminescence, 16 h; DNA damage induced by 5-fluorouridine; 330,000 compounds, 2.3% hits; Potency, µM (titrated, usually from 46.1 µM), without a hit: at the highest dose activity change, negative = inhibition, usual class: inhibitors; also: potency is read from the fitted curve at half-maximal effect; nearly all actives have a fitted effect of over 55% in size
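Cells (2,000 per well) received 5-fluorouridine plus test compound or DMSO and were incubated 16 hr at 37 °C, 5% CO2. Luciferase activity was read by luminescence 30 min after ONE-Glo addition; signal suppression marked inhibition of damage-induced ELG1 function.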
RORgamma inh = inhibitors of mouse ROR gamma transcriptional activity. P51450. Drosophila S2 Gal4-RORgamma UAS-luciferase reporter, 20 h. AID 2551. 310,000 compounds, 5.4% hits. Potency, µM (top dose mostly 53.6 µM), for inactives: top-dose activity change, negative = inhibition, hits mostly inhibitors; also: potency is read from the fitted curve at half-maximal effect; nearly all actives have a fitted effect of over 60% in size
Target sequence (P51450 whole entry, looked up, the tested form may be a part): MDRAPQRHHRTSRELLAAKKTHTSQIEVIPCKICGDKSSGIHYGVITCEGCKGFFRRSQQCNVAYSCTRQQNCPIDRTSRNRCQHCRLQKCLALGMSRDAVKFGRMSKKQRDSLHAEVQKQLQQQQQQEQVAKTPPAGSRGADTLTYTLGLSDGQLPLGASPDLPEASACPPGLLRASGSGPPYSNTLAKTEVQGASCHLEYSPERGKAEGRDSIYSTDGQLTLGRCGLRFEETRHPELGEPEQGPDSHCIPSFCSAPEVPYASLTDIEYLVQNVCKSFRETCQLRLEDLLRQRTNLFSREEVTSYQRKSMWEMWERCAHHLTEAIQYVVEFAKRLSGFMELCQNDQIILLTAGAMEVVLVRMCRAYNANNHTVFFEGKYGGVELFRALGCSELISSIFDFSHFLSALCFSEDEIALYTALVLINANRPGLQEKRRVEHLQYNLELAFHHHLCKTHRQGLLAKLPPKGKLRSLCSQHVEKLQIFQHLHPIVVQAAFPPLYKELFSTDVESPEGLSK
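Drosophila Schneider cells stably carrying a metallothionein-driven Gal4 DBD–ROR gamma fusion and a UAS-Photinus luciferase reporter were exposed to compound for 1 hr, then induced with copper sulfate (700 uM final) for 20 hr at ambient temperature before luminescence reading.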
VP16 counter = counter-screen for ROR gamma inhibitors: Gal4-VP16 reporter; Drosophila S2 Gal4-VP16 UAS-luciferase, luminescence, 20 h; Potency, µM (top dose mostly 53.6 µM), without a hit: top-dose activity, negative = inhibition, actives largely listed as inhibitors; 310,000 compounds, 3.5% hits;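 also: Gal4-VP16 expression switched on by copper sulfate through the metallothionein promoter; potency is read from the fitted curve at half-maximal effect; nearly all actives have a fitted effect of over 50% in size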
IL1B secr inh = inhibitors of inflammasome signaling (IL-1 beta secretion); THP-1 LPS/ATP IL-1B secretion, AlphaLISA, 16 h; hits give low values; 360,000 compounds, 4.7% hits; activity change, % at 57.5 µM; in the data active = activity change below about -50%; inconclusive = mostly about -30% to -49%
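Secreted IL-1B measured by AlphaLISA bead assay after 16 h compound exposure of THP-1 cells; compounds (final up to 57.5 uM) added 1 h before LPS (250 ng/mL) and ATP (1.25 mM) stimulation; lower signal means less secretion.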
TDP1 cell noCPT = qHTS for Inhibitors of human tyrosyl-DNA phosphodiesterase 1 (TDP1): qHTS in cells in absence of CPT; Potency, µM (highest dose often 46.2 µM), inactives show at the top dose activity change, negative = growth inhibition, hits mostly inhibitors; AID 686978, 2013; 420,000 compounds, 15% hits; DT40 Tdp1-/- hTDP1 cells, no CPT, ATP luminescence, 48 h; also: potency is read from the fitted curve at half-maximal effect; nearly all actives have a fitted effect of over 55% in size
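Seeded 400 DT40-hTDP1 cells/well (vehicle DMSO, no 20 nM CPT); pinned compounds; ≥48 hr at 37 °C; CellTiter-Glo luminescence as viability measure.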
DT40 TDP1 CPT = growth inhibition of DT40 Tdp1-/-;hTDP1 cells with camptothecin (screen for TDP1 inhibitors); chicken DT40 Tdp1-/-;hTDP1 cells + 20 nM CPT, ATP luminescence, 48 h; Potency, µM (series often up to 46.2 µM), without a hit: top-dose activity change, negative = growth inhibition, most hits filed as inhibitors; 420,000 compounds, 12% hits; AID 686979; also: potency is read from the fitted curve at half-maximal effect; nearly all actives have a fitted effect of over 55% in size
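Chicken DT40 Tdp1-/- cells stably complemented with human TDP1 were seeded at 400 cells/well in medium containing 20 nM camptothecin, exposed to pin-transferred compounds, and grown at 37 °C for at least 48 hr. Viability was read as ATP luminescence.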
An asterisk follows results filed as active; ? = inconclusive; . = no result shown; [ ] = another dose, or the depositor's remark. Unless noted, calls follow the shape of the dose curve; as a rule, active = well fitted curve in the direction sought with a large enough effect; inconclusive = small, poorly fitted or top-dose-only effect, or another doubt; inactive = no such curve, though single readings can be large; an effect the other way counts as inactive or inconclusive. % is scaled to controls: 0 for no effect and ±100 for the full control effect.

SMILES	ELG1 DNA repair	RORgamma inh	VP16 counter	IL1B secr inh	TDP1 cell noCPT	DT40 TDP1 CPT
CCOC(=O)C1CCN(C(c2cc3c(C)ccc(C)c3[nH]c2=O)c2nnnn2C2CCCCC2)CC1 (stereo not drawn)	?	17%	6%	13	?	28µM*
CCOCC(=O)Nc1ccccc1C(=O)N1CCOCC1	1%	11%	0%	-12	-5%	30%
Cc1nn2c(N3CCOCC3)c3c(nc2c1-c1ccccc1)CCCC3	-2%	?	29%	-18	?	?
CC1=NN(C(=O)c2csc(C)c2C)C(O)(C(F)(F)F)C1 (stereo not drawn)	15%	5.6µM*	4.5µM*	0	0.92µM*	0.65µM*
CCNS(=O)(=O)c1ccc(OC)c(C(=O)NC2CCCCC2)c1	0%	-20%	-4%[10 µM]	23	-7%	-4%
CCN(CC)CC(=O)Nc1ccc2c(c1)Nc1ccccc1CC2	-5%	?	2%	-14	16µM*	?
CC(C)N(C(=S)Nc1cccc(C(F)(F)F)c1)C(C)c1ccccn1 (stereo not drawn)	10%	?	3%[10 µM]	-91*	?	-9%
CC(C)c1ccc(NC(=S)NN2CCOCC2)cc1	?	8.9µM*	?	-3	-35%	-7%
CC(C)Cc1nnc(NC(=O)CCC(=O)NC2CCCC2)s1	17%	26%	2%	13	-21%	-24%
COc1ccc(NC(=O)c2ccc3c(=O)n4nc(Nc5cccc(Cl)c5C)sc4nc3c2)cc1	.	.	.	.	3.3µM*	2.9µM*
COc1ccc(NC(=S)NC(=O)Cc2ccccc2)c(OC)c1	?	14µM*	11µM*	16	-21%	10%
COc1ccc(N2CCN(C(=O)CCS(=O)(=O)c3ccc4c(c3)CCN4C(=O)C3CC3)CC2)cc1	?	-24%	-3%	-6	?	?
COc1ccc(C(=O)N2CCCC2(C#N)c2ccccc2)cc1[N+](=O)[O-] (stereo not drawn)	-29%	?	10%	0	10µM*	18µM*
O=C(N/N=C/c1cc(Br)c(Br)o1)c1cc2ccccc2o1	?	5µM*	6.3µM*	?	?	?
c1ccc2c(c1)ncn2CCC1CCCCC1	-19%	7.9µM*	-91%	-1	21µM*	26µM*
O=C(NCc1ccco1)c1nc2c(nnn2Cc2ccccc2Cl)c(=O)[nH]1	21µM*	14µM*	7.9µM*	3	?	?
CN(CCC#N)C(=S)Nc1ccc(Oc2ccccc2)cc1	-3%	36%	19%	25	?	?
CN(Cc1ccccc1)C(=O)c1nc2ccccn2c1CN1CCc2sccc2C1	?	-11%	?	-94*	?	-22%
CCOc1ccc(NC(=O)N2CC(C)OC(C)C2)cc1 (stereo not drawn)	-1%	-5%	-4%	9	-11%	-1%
COC(=O)c1ccc(CNC(=O)/C=C/c2cc([N+](=O)[O-])ccc2OC(F)F)cc1	10µM*	36%	0%	56	14%	-6%
CC[C@]12c3[nH]c4ccccc4c3CCN1C(=O)C(CC(=O)NCCN1CCOCC1)C[C@@H]2C(=O)N1CCN(C(=O)c2ccco2)CC1 (stereo partly drawn)	17%	.	.	2	-8%	5%
C(=C\c1ccccc1)/CSc1nnc(-c2ccccc2)n1Cc1ccco1	?	13%	?	43	4.6µM*	5.2µM*
N#Cc1cccc(NC(=O)N2CCC(c3nc4c(nnn4Cc4cccc(Cl)c4)c(=O)[nH]3)CC2)c1	?	25%	-2%	-63*	-3%	0%
CC1(c2ccccc2)NC(=O)N(CC(=O)N2CCN(S(=O)(=O)c3c(F)cccc3F)CC2)C1=O (stereo not drawn)	-10%	.	.	7	-19%	-16%
CCCCNC(=O)C(NC(=O)c1cnccn1)C(=O)c1ccccc1 (stereo not drawn)	.	.	.	39	2%	-5%
SMILES	ELG1 DNA repair	RORgamma inh	VP16 counter	IL1B secr inh	TDP1 cell noCPT	DT40 TDP1 CPT
CC(C)CN1CCN(Cc2cnc(-c3ccc(Cl)cc3)nc2)CC1CCO (stereo not drawn)	-11%	18%	6%	15	?	?
CCOC(=O)c1c(CN2CCCCC2)n(C)c2cc(Br)c(O)c(CN(C)C)c12	-30%	12%	-5%	-10	?	18µM*
Oc1ccc(/C=N/Nc2ccc(Cl)nn2)cc1O	?	-31%	-6%	45	15µM*	?
CC1=C(CC(=O)c2ccccc2)C(=O)c2ccccc2C1=O	?	-44%	?	42	12µM*	8.2µM*
CCC1(CC)NC(=O)N(CC(=O)OC(C)C(=O)Nc2ccccc2OC)C1=O (stereo not drawn)	?	.	.	3	-2%	-9%
O=C(Cn1c(=O)sc2ccccc21)Nc1ccccc1	.	7%	16%	-7	21µM*	26µM*
CC1(C(=O)NCc2cccc3ccccc23)CCN1C(=O)Cc1ccc(-c2ccccc2)cc1 (stereo not drawn)	.	.	.	-104*	?	?
C/C(Cn1cnc([N+](=O)[O-])n1)=N\NC(=O)c1ccncc1	-13%	-9%	0%	25	10%	-25%
Cc1ccccc1OCC(O)CNC1CCCC1 (stereo not drawn)	13%	15%[1.91 µM]	-9%	11	-6%	-1%
CCOC(=O)c1c(C)n(C)c2cc(Br)c(OC)cc12	?	-9%	2%	14	-3%	-5%
CC1=C(C(=O)N(C)C)CC(CC(=O)NCCCCc2ccccc2)C(=O)N1CCC1=CCCCC1 (stereo not drawn)	.	.	.	-10	?	?
Cc1oc2ncn(CC(C)C)c(=O)c2c1C(=O)NCCc1ccc(Cl)cc1	.	.	.	.	15µM*	?
O=C(NCc1ccc(Cl)cc1)c1ccc(CSc2nc3ccncc3[nH]2)cc1	?	15%	-16%	-74*	?	?
COC(=O)C1(CO)NC(c2ccc(C)cc2)C2C(=O)N(c3ccccc3)C(=O)C21 (stereo not drawn)	12%	-30%	-1%	10	7%	9%
COc1cccc(Nc2ncc3nc(-c4ccc(F)cc4)c(=O)n(CCC#N)c3n2)c1	.	0%	-10%	.	-25%	14%
CN1CCN(C2=C(Cl)C(=O)N(Cc3ccccc3)C2=O)CC1	-14%	15%	1%	-7	-18%	-10%
CC(NC(=O)CSc1ccc(S(=O)(=O)N2CCOCC2)cn1)c1ccc(Cl)cc1Cl (stereo not drawn)	.	.	.	14	-28%	?
CN(CCO)C(=O)c1ccc(-c2nn(C)c(=O)c3ccccc23)cc1	14%	-26%	-3%	28	-9%	-21%
CCN(CC)CC#CCOC(=O)C(O)(c1ccccc1)C1CCCCC1 (stereo not drawn)	0%	-7%	-10%	-23	8.2µM*	21µM*
